Experimental findings from PubChem BioAssay (NCI) are described below.

About 83,000 compounds went through this panel and 20% of them were active in at least one assay; those are over-represented in the sample as a whole.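 Assay: single dose, 48 h. Readout: percent growth (0 = no net growth; negative = cell death). Active: <10.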 Values without a mark were called inactive. Activity calls are given as the source filed them.

Some test systems named below: NCI-H23 lung; NCI-H226 lung; NCI-H322M lung; HOP-62 NSCLC; NCI-H460 lung; HOP-92 NSCLC; A549/ATCC NSCLC; 786-0 renal; COLO 205 colon; K-562 leukemia; MALME-3M melanoma; MDA-MB-231 breast; RXF 393 renal; SF-268 CNS; SF-295 CNS; SF-539 CNS; M14 melanoma; DU-145 prostate; UACC-257 melanoma.
Experiment in all cases: NCI-60 one-dose screen, 48 h (100 = growth as untreated, 0 = no growth, -100 = all killed)
What all share (details): 10 µM unless noted

With `COc1ccc(OC)c2c1CCC1(C2)NC(=O)NC1=O` (stereo not given), the growth is 106% in the assay on NCI-H23 lung; 102% in the assay with NCI-H226 lung; 107% in the assay with NCI-H322M lung; 95.2% with HOP-62 NSCLC; 107% in the assay with NCI-H460 lung; 69.3% in the assay with HOP-92 NSCLC. The growth with A549/ATCC NSCLC was 98.9%; in the assay with 786-0 renal, 113%; in the assay with COLO 205 colon, 98.9%; in the assay with K-562 leukemia, 105%; in the assay on MALME-3M melanoma it was 96.5%; in the assay on MDA-MB-231 breast, 98.8%. In addition, the growth in the assay on RXF 393 renal was 108%; with SF-268 CNS it was 133%; in the assay on SF-295 CNS it was 113%; with SF-539 CNS, 95.1%; in the assay with M14 melanoma, 105%.

Turning to `CN1CCN(CCCCCN=c2cc3c(=O)n(CCCCCN4CCN(C)CC4)c(=O)c4c(NCCCCCN5CCN(C)CC5)cc5c(O)n(CCCCCN6CCN(C)CC6)c(=O)c2c5c4-3)CC1`, the growth in the assay on NCI-H23 lung is 34.1%; in the assay on NCI-H226 lung it was 0.125% (active); with NCI-H322M lung it was -23.2% (active); in the assay with HOP-62 NSCLC, 14.6%; in the assay on NCI-H460 lung it was 5.16% (active); with HOP-92 NSCLC, 2.86% (active). In addition, the growth in the assay on A549/ATCC NSCLC was 5.01% (active); with 786-0 renal it was 92.9%; with COLO 205 colon, -15.4% (active); in the assay on DU-145 prostate, 0.918% (active); in the assay with K-562 leukemia, 8.94% (active); in the assay with MDA-MB-231 breast it was -34% (active). Further, the growth in the assay with RXF 393 renal is 64.4%; with SF-268 CNS, -2.31% (active); in the assay on SF-295 CNS, 36.4%; in the assay on SF-539 CNS, 10.4%; in the assay with UACC-257 melanoma, -11.4% (active); in the assay with M14 melanoma it was 81.8%.

Consider `O=C(Nc1nc2ccc(OC(F)(F)F)cc2s1)c1ccc(F)cc1`, for which the growth with NCI-H23 lung was -34.7% (active); in the assay on NCI-H226 lung it was 20.6%; with NCI-H322M lung, 30%; in the assay with HOP-62 NSCLC it was 26.1%; in the assay with NCI-H460 lung, -13.1% (active); in the assay with HOP-92 NSCLC, -14% (active). Also, the growth with A549/ATCC NSCLC is 14.5%; in the assay on 786-0 renal, 16.2%; with COLO 205 colon, -17.4% (active); in the assay on K-562 leukemia, 9.01% (active); with MALME-3M melanoma, 10.9%; with MDA-MB-231 breast, 27.1%. The growth was 48.5% in the assay with RXF 393 renal; 8.27% (active) with SF-268 CNS; 4% (active) in the assay on SF-295 CNS; 21.5% with SF-539 CNS; 22.3% with UACC-257 melanoma; 37.3% with M14 melanoma.

Regarding `C(=C1c2ccccc2-c2ccccc21)c1ccncc1`, the growth was 58.5% in the assay on NCI-H23 lung; 86.8% in the assay on NCI-H226 lung; 80.1% in the assay on NCI-H322M lung; 56.3% with HOP-62 NSCLC; 33.7% with NCI-H460 lung; 55.9% in the assay on HOP-92 NSCLC. The growth in the assay with A549/ATCC NSCLC is 49.1%; in the assay with 786-0 renal, 58.2%; in the assay on COLO 205 colon it was 49.4%; in the assay on DU-145 prostate, 84.9%; in the assay on K-562 leukemia, 11.4%; in the assay on MDA-MB-231 breast it was 44.2%. Besides, the growth is 72.3% in the assay with RXF 393 renal; 54.8% in the assay on SF-268 CNS; 35.6% in the assay with SF-295 CNS; 56.3% in the assay with SF-539 CNS; 74.5% in the assay on UACC-257 melanoma; 18.7% in the assay with M14 melanoma.

`CCN(CC)c1ccc(N=C2C=CC(=O)C=C2NC(C)=O)cc1`: the growth is 92.9% in the assay on NCI-H23 lung; 93.7% in the assay on NCI-H226 lung; 105% with NCI-H322M lung; 107% in the assay with HOP-62 NSCLC; 106% in the assay on NCI-H460 lung; 104% in the assay with HOP-92 NSCLC. For the same compound, the growth is 100% with A549/ATCC NSCLC; 111% in the assay on 786-0 renal; 111% with DU-145 prostate; 77.9% in the assay with K-562 leukemia; 142% in the assay on MALME-3M melanoma; 81.7% in the assay with MDA-MB-231 breast. Also, the growth with RXF 393 renal is 94.8%; with SF-268 CNS, 94%; in the assay with SF-295 CNS, 115%; in the assay with SF-539 CNS it was 95.3%; in the assay with UACC-257 melanoma, 90.7%; with M14 melanoma, 109%.

For the compound `O=C(Oc1cccc2ccccc12)c1ccccc1C(=O)c1ccccc1`, the growth was 93% with NCI-H23 lung; 105% with NCI-H226 lung; 101% in the assay with NCI-H322M lung; 101% in the assay with HOP-62 NSCLC; 93.2% in the assay on NCI-H460 lung; 54.5% in the assay on HOP-92 NSCLC. Besides, the growth in the assay with A549/ATCC NSCLC was 88.3%; in the assay on 786-0 renal it was 103%; in the assay on COLO 205 colon it was 112%; with DU-145 prostate, 99.3%; with K-562 leukemia it was 5.05% (active); in the assay with MDA-MB-231 breast, 85.7%. In addition, the growth with RXF 393 renal is 98.3%; in the assay with SF-268 CNS, 79%; in the assay with SF-295 CNS, 98.5%; with SF-539 CNS, 103%; in the assay with UACC-257 melanoma, 90.4%; with M14 melanoma it was 93.4%.

As to `CCSCC1CC(O)(c2ccccc2)C(c2ccccc2)C(c2ccc(Cl)cc2)O1` (stereo not given), the growth in the assay with NCI-H23 lung was 14.7%; with NCI-H226 lung, -1.26% (active); in the assay on NCI-H322M lung it was 18%; in the assay with HOP-62 NSCLC, 16.4%; with NCI-H460 lung, -45.8% (active); with HOP-92 NSCLC it was -3.51% (active). The growth in the assay with A549/ATCC NSCLC was -23.1% (active); in the assay on 786-0 renal, 3.26% (active); in the assay with COLO 205 colon it was -100% (active); in the assay on DU-145 prostate, 18.2%; with MALME-3M melanoma, -34.7% (active); in the assay on MDA-MB-231 breast, -26% (active). The growth in the assay with RXF 393 renal is -30.9% (active); in the assay on SF-268 CNS, 17.3%; in the assay on SF-295 CNS, -54.1% (active); with SF-539 CNS it was -16.4% (active); in the assay on UACC-257 melanoma, -11.5% (active); with M14 melanoma, 14.3%.

On to `CCCCCCCCCCCCC1CCCC(C)C1` (stereo not given), for which the growth with NCI-H23 lung is 105%; in the assay on NCI-H226 lung it was 99.8%; in the assay on NCI-H322M lung it was 95%; in the assay with HOP-62 NSCLC, 90.5%; with NCI-H460 lung it was 101%; in the assay on HOP-92 NSCLC it was 69.1%. Also, the growth in the assay with A549/ATCC NSCLC is 93.1%; with 786-0 renal it was 92.3%; in the assay on COLO 205 colon, 98.1%; in the assay on DU-145 prostate, 109%; in the assay with MALME-3M melanoma, 93.3%; in the assay on MDA-MB-231 breast it was 105%. In addition, the growth in the assay on RXF 393 renal was 109%; with SF-268 CNS, 110%; in the assay on SF-295 CNS, 90.1%; in the assay on SF-539 CNS it was 118%; with M14 melanoma it was 106%.

Turning to `CC(=O)N1N=C(c2ccc(C(F)(F)F)cc2)CC1c1ccc2c(c1)OCO2` (stereo not given), the growth with NCI-H23 lung is 79.2%; in the assay with NCI-H226 lung it was 96.5%; in the assay with NCI-H322M lung, 84.8%; in the assay with HOP-62 NSCLC it was 102%; in the assay with NCI-H460 lung, 85%; in the assay on HOP-92 NSCLC, 77.5%. Besides, the growth with A549/ATCC NSCLC is 91.2%; in the assay with 786-0 renal, 87.4%; in the assay with COLO 205 colon, 100%; with DU-145 prostate it was 113%; in the assay on K-562 leukemia it was 73.8%; in the assay on MDA-MB-231 breast it was 82.3%. The growth with RXF 393 renal is 107%; in the assay with SF-268 CNS, 104%; in the assay on SF-295 CNS it was 67.1%; in the assay on SF-539 CNS it was 101%; in the assay on UACC-257 melanoma, 102%; in the assay on M14 melanoma, 69.7%.
